The source made the active and inactive calls. The rule behind the calls is not given here.
Each compound was assayed against Pantothenate synthetase (Mycobacterium tuberculosis (strain ATCC 25618 / H37Rv)) (UniProt P9WIL5) (assay: Coupled enzyme confirmation of inhibitors against recombinant Mtb PanC (AID 375;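 note: 0% = full reaction with vehicle and 100% = no enzyme background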)). Details: coupled enzyme assay; at 10 µM, active compounds read high.
Sequence of Pantothenate synthetase (Mycobacterium tuberculosis (strain ATCC 25618 / H37Rv)) (P9WIL5 whole entry, looked up): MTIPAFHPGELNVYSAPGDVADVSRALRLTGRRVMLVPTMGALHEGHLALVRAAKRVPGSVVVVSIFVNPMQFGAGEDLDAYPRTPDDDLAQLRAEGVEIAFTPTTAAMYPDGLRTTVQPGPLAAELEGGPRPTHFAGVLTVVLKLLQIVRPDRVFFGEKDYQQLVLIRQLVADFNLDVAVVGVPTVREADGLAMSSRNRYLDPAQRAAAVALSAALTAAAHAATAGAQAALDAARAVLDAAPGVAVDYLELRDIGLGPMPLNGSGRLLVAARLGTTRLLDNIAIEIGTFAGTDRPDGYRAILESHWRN
In the case of `CCOC(=O)c1ccc(N(CC(=O)NC2CCCC2)C(=O)CNC(=O)c2ccco2)cc1`, the inhibition is reported as 6% (inactive).
With `Cc1cc(C(=O)Nc2nnc(C(F)(F)F)s2)no1` the inhibition was 0% (inactive).
For `Cc1nc2cc(Cl)ccc2n1CCO`, the inhibition was 2% (inactive).
With `O=C(Nc1cccc(F)c1)C1C2C=CC3(CN(CCCN4CCOCC4)C(=O)C13)O2` (centres undefined) the inhibition was 0% (inactive).
In the case of `Cc1cc2ccccc2n1CCNC(=O)c1ccc(S(=O)(=O)N2CCOCC2)cc1`, the inhibition is reported as 4% (inactive).
In the case of `CCCCNC(=O)c1c(C)cc(=O)oc1C`, the inhibition is reported as 9% (inactive).
With `O=S(=O)(c1ccc(OCC(O)CN2CCN(c3ccccc3)CC2)cc1)N1CCOCC1` (centres undefined) the inhibition was 7% (inactive).
`CC1(C)CC(=O)C(C=NCC2CCNCC2)=C(O)C1` was tested, and the inhibition was 2% (inactive).
With `CCCCCn1c(CN2CCN(c3cccc(Cl)c3)CC2)nc2c1c(=O)n(C)c(=O)n2C` the inhibition was 0% (inactive).
For `Cc1ccccc1Cn1nc(C)c(NC(=O)c2noc3c2CCc2ccccc2-3)c1C`, the inhibition was 0% (inactive).
With `CC(C)CCNC(=O)NC(=O)CSc1nnc(COc2ccccc2Cl)o1` the inhibition was 7% (inactive).
`CSc1ncc(Cl)c(C(=O)Nc2ccc(S(=O)(=O)N3CCOCC3)cc2)n1` was tested, and the inhibition was 0% (inactive).
With `CCC(Sc1ccc2nnc(-c3ccc(F)cc3)n2n1)C(=O)OC` (centres undefined) the inhibition was 0% (inactive).
In the case of `O=C1CCC(=O)N1OCCCCOc1ccccc1`, the inhibition is reported as 2% (inactive).
`COc1cccc(-c2nc(CS(=O)(=O)CC(=O)N3CCc4ccccc4C3)c(C)o2)c1` was tested, and the inhibition was 4% (inactive).
In the case of `COCCN1C(=O)c2oc3c(C)cc(C)cc3c(=O)c2C1c1cccc(O)c1` (centres undefined), the inhibition is reported as 5% (inactive).
With `CCOC(=O)c1oc2cccc(OC(C)=O)c2c1C` the inhibition was 4% (inactive).
`Cc1cccc(-n2nc3c(c2NC(=O)CCC2CCCCC2)CS(=O)C3)c1C` (centres undefined) was tested, and the inhibition was 3% (inactive).
In the case of `O=C(Nc1ccccc1C(=O)N1CCN(c2ccccc2)CC1)c1ccco1`, the inhibition is reported as 0% (inactive).
In the case of `O=C(NCCCCNC(=O)c1c(F)c(F)c(F)c(F)c1F)c1c(F)c(F)c(F)c(F)c1F`, the inhibition is reported as 0% (inactive).
For `CCOC(=O)N1CCC(N(C(=O)Nc2ccc(Cl)c(Cl)c2)C(C)CC)CC1` (centres undefined), the inhibition was 4% (inactive).
With `Cc1ccccc1OCC(O)CN` (centres undefined) the inhibition was 0% (inactive).
In the case of `COc1cccc(C2C(C(N)=O)=C(C)Nc3nc(CCCO)nn32)c1OC` (centres undefined), the inhibition is reported as 3% (inactive).
For `CCN1CCN(Cc2nc3c(c(=O)[nH]c(=O)n3C)n2Cc2ccccc2Cl)CC1`, the inhibition was 2% (inactive).
`Cc1noc(C)c1S(=O)(=O)N1CCCC(C(=O)NCCc2ccc(Cl)cc2)C1` (centres undefined) was tested, and the inhibition was 3% (inactive).
With `CCCC(=O)N1CCN(c2ccc(NC(=O)c3ccc(Br)o3)cc2)CC1` the inhibition was 3% (inactive).
`CCOC(=O)N1CCC(NC(=O)c2ccc(OC)c(CN3CC(=O)N4CCCC4C3=O)c2)CC1` (centres undefined) was tested, and the inhibition was 0% (inactive).
With `COCCn1cc(C(=O)c2ccccc2OCC(=O)Nc2cc(C)on2)cc(C#N)c1=O` the inhibition was 0% (inactive).
In the case of `O=C(NC(NC1CCS(=O)(=O)C1)C(=O)c1cccs1)c1ccccc1` (centres undefined), the inhibition is reported as 1% (inactive).
For `O=C(Cn1c(=O)oc2ccccc21)Nc1ccc(S(=O)(=O)N2CCCCC2)cc1`, the inhibition was 0% (inactive).
In the case of `CN(CC(=O)Nc1nccs1)S(=O)(=O)c1ccc(F)cc1`, the inhibition is reported as 0% (inactive).
`O=C(CSc1nnc(-c2cccnc2)o1)Nc1ccccn1` was tested, and the inhibition was 0% (inactive).
For `Cc1c(/C(O)=C2/C(=O)C(=O)N(CCN3CCOCC3)C2c2cccs2)cnn1-c1ccccc1` (centres undefined), the inhibition was 8% (inactive).
In the case of `Cc1ccc(-c2nnn(CC(=O)N(Cc3ccco3)C(C(=O)NC(C)(C)C)c3cccs3)n2)o1` (centres undefined), the inhibition is reported as 0% (inactive).
In the case of `COC1CCCCC1NS(=O)(=O)c1ccccc1` (centres undefined), the inhibition is reported as 0% (inactive).
In the case of `c1ccc2c(CC3=NCCN3)cccc2c1`, the inhibition is reported as 0% (inactive).
With `CCCC(=O)NCCc1cc2c(C)ccc(C)c2[nH]c1=O` the inhibition was 0% (inactive).
In the case of `Cc1cccc(N2CCN(C(=O)Cn3ccc4ccccc4c3=O)CC2)c1C`, the inhibition is reported as 0% (inactive).
`CC1Cc2nc(SCC(N)=O)n(Cc3ccccc3)c(=O)c2S1` (centres undefined) was tested, and the inhibition was 0% (inactive).
